These results are taken from PubChem BioAssay (EPA / NIEHS).

SMILES strings stand for the structures. Active and inactive are the calls of the source. How the source made its calls: active means hit-call score of the fitted dose curve at least 0.9, where 1 is the maximum; inactive means score below 0.9.

Transcription factor Sp1 (Homo sapiens), sequence (P08047 whole entry, looked up): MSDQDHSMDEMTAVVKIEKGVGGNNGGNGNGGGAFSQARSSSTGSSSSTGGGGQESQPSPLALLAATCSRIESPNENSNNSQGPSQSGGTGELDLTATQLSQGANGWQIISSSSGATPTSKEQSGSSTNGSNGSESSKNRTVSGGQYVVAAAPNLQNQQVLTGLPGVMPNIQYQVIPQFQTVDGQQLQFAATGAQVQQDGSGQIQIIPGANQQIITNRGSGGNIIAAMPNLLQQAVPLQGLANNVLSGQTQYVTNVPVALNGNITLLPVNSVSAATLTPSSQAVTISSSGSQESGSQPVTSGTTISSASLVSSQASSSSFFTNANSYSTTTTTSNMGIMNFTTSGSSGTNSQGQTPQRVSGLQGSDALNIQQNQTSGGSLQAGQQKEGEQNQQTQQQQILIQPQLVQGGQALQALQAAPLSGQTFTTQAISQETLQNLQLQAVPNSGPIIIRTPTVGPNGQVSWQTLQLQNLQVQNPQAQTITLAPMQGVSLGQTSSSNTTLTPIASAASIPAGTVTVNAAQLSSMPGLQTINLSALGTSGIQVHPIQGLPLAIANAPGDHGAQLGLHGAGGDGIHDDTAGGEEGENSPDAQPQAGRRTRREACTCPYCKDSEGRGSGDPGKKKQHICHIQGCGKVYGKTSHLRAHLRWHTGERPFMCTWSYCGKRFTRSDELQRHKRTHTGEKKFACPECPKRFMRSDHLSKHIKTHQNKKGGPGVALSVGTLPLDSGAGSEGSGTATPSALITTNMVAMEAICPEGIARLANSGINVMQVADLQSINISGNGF

This assay addresses Transcription factor Sp1 (Homo sapiens) (UniProt P08047). Description: ATG_Sp1_CIS: Attagene CIS-FACTORIAL HepG2 Assay for human Specificity Protein 1 (Sp1) (AID 2282961). Conditions: HepG2 Sp1 cis-reporter transcription, actives raise or lower the signal. The method, then:
ATG_CIS is a cell-based, multiplexed-readout assay that uses HepG2, a human liver cell line, with measurements taken at 24 hours after chemical dosing in a 24-well plate.ATG_Sp1_CIS is one of 52 assay component(s) measured or calculated from the ATG_CIS assay. It is designed to make measurements of mRNA induction, a form of inducible reporter, as detected with fluorescence intensity signals by Reverse transcription polymerase chain reaction (RT-PCR) and Capillary electrophoresis technology.Data from the assay component ATG_Sp1_CIS was analyzed into 1 assay endpoint. This assay endpoint, ATG_Sp1_CIS, was analyzed with bidirectional fitting relative to DMSO as the negative control and baseline of activity. Using a type of inducible reporter, measures of mRNA for gain or loss-of-signal activity can be used to understand the reporter gene at the transcription factor-level as they relate to the gene SP1. Furthermore, this assay endpoint can be referred to as a primary readout, because this assay has produced multiple assay endpoints where this one serves a reporter gene function. To generalize the intended target to other relatable targets, this assay endpoint is annotated to the dna binding intended target family, where the subfamily is zinc finger.
Human liver HepG2 cells are transiently transfected with multiple reporter transcription units (MRTUs) in 6-well plates using FuGene 6 reagent (Roche; 3 ml FuGene/1 mg DNA). The MRTU constructs are regulated by a cis-regulating element (promoter). […] A major difference between the CIS and TRANS system is that in CIS activities of endogenous TFs are measured, whereas the TRANS assay evaluates changes in activities of exogenous, chimeric NR-Gal4 proteins. […] At the end of 24 hour incubation, total RNA was isolated using TriZol reagent (Invitrogen). The isolated RNA is then reverse-transcribed using oligo(dT) primer and Mo-MLV reverse transcriptase (Invitrogen) with DNAse I (Ambion) treatment for 30 min. The one-tenth of the produced cDNA was amplified by PCR using Taq DNA polymerase (Invitrogen) and two reporter sequence-specific primers. The PCR products were fluorescently labeled by primer extension with 6-arboxyfluorescein (6-FAM) 5'-labeled reporter sequence-specific primer (2 min at 95 C, 20 s at 68 C and 10 min at 72 C) and these products were digested with 5U of HpaI (New England Biolabs) for 2h at 37 C. The fragments were purified using Qiaquick PCR columns (Qiagen), analyzed on an ABI 3130xL genetic analyzer (Applied Biosystems) with peak positions identified by using a set of X-rhodamine (ROX)-labeled MapMarker1000 molecular weight standards (BioVentures). The raw capillary electrophoresis data was processed using Attagraph software (Attagene).
For `CSc1ccc(O)cc1C`, the compound was classed as inactive.

On to `O=C(O)C(F)(F)C(F)(F)C(F)(F)OC(F)(F)F`, for which the compound was called inactive.

For `FC(F)(F)C(F)(F)C(F)(F)CC1CO1` (stereo not given), the call was inactive.

For the compound `CCCCOC(=O)C(C)O` (stereo not given), the compound was classed as inactive.

For `COC(=O)c1ccc(C=O)cc1`, the result was inactive.

In the case of `COC(F)(C(F)F)C(F)(F)F` (stereo not given), the compound was called inactive.

With `Nc1c(Br)cc([N+](=O)[O-])cc1Br`, the compound was classed as inactive.

`C[Si](C)O[Si](C)C`: the outcome was inactive.

For the compound `O=C(c1ccccc1)c1ccc(Cl)cc1`, the compound was called inactive.

For the compound `O=C=Nc1cccc2c(N=C=O)cccc12`, the compound was classed as inactive.

Take `CC(=O)C=O`: the result was inactive.

Consider `O=c1cccc[nH]1`, for which the outcome was inactive.

With `CC(C)Nc1ccc(NC(C)C)c2c1C(=O)c1ccccc1C2=O`, the outcome was inactive.

Consider `OCCC(O)CO` (stereo not given), for which the call was inactive.

Regarding `O=C1C=CC(=O)N1c1ccccc1`, the outcome was inactive.

In the case of `Oc1ccc(C2(c3ccc(O)c(C4CCCCC4)c3)CCCCC2)cc1C1CCCCC1`, the result was inactive.

Consider `O=C(c1ccccc1)c1ccc(O)cc1O`, for which the compound was called inactive.

Take `Cc1ccc2c(c1)OCC(=O)CO2`: the compound was called inactive.

Take `Oc1ccc2c(c1)CCC2`: the call was inactive.

As for `O=S(=O)(OCC(F)(F)F)C(F)(F)C(F)(F)C(F)(F)C(F)(F)F`, the result was inactive.

Regarding `FC(F)(F)C(F)(F)C(F)(F)C(F)(F)C(F)(F)C(F)(F)C(F)(F)CCI`, the compound was classed as inactive.

In the case of `CCOC(OCC)OCC`, the result was inactive.

On to `COc1ccccc1C=O`, for which the compound was called inactive.

Turning to `CCc1cc(Cc2cc(CC)c(N)c(CC)c2)cc(CC)c1N`, the compound was called inactive.

`Nc1cccnc1N`: the compound was classed as inactive.

Take `C=C(C)CCCC`: the result was inactive.

As for `CCN=c1cc2oc3cc(NCC)c(C)cc3c(-c3ccccc3C(=O)OCC)c-2cc1C`, the AC50 was 9.7 µM (active).

`C#CC(O)CCC` (stereo not given): the compound was classed as inactive.

As to `NC(=O)C(F)(F)C(F)(F)C(F)(F)C(F)(F)C(N)=O`, the outcome was inactive.

For `Cc1cc(=O)[nH]c(C(C)C)n1`, the result was inactive.

For `C[C@]12CC[C@H]3C(=CCc4cc(O)ccc43)[C@@H]1CCC2=O`, the outcome was inactive.

Turning to `O=C(O)CCC(F)(F)C(F)(F)C(F)(F)C(F)(F)C(F)(F)C(F)(F)C(F)(F)F`, the outcome was inactive.

As to `C=CC(=O)OCC(F)(F)C(F)(F)C(F)(F)COC(=O)C=C`, the AC50 was 26.4 µM (active).

In the case of `CC(C)CCCC(C)CCO` (stereo not given), the result was inactive.

On to `CN(N=O)C(=O)N[C@@H]1[C@@H](O)[C@H](O)[C@@H](CO)O[C@@H]1O`, for which the compound was classed as inactive.

Regarding `O=C1c2ccccc2C(=O)c2c(Cl)cccc21`, the compound was called inactive.

Regarding `FC(F)(F)C(F)(F)C(F)(F)C(F)(F)C(F)(F)C(F)(F)CC[Si](Cl)(Cl)Cl`, the outcome was inactive.

Turning to `OCC1CCCO1` (stereo not given), the call was inactive.

In the case of `CCOCN(C(=O)CS(=O)(=O)O)c1c(C)cccc1CC`, the result was inactive.

In the case of `CC1=CC2C3C=CC(C3)C2C1C` (stereo not given), the compound was called inactive.

Usually AC50 stands for the concentration giving half of the maximal activity seen.
